Results: PubChem BioAssay (NCATS)
Inconclusive results are not listed. A number with no mark means an inactive call. Calls of active or inactive are those of the source. The call rests on the fitted dose curve; in most records, active means well fitted inhibition curve with a large enough effect; inconclusive means small, poorly fitted or top-dose-only effect; inactive means flat fitted curve, though single readings scatter.

Molecular target: Glutathione peroxidase 1 (Homo sapiens) (UniProt P07203)
Assay: Primary qHTS Assay for Inhibitors of Recombinant Selenoprotein Glutathione Peroxidase 1 (GPX1) (AID 1845191); further: nearly all actives have a fitted effect of over 65% in size
Conditions: recombinant GPX1, GR-coupled NADPH fluorescence, 15 min; series mostly up to 48.8 µM; activity, negative = inhibition: at the top concentration
How it was run: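 GR-coupled assay: compounds preincubated 30 min at room temperature with GPX1, then reaction started with CHP; final 10 nM GPX1, 1 mM GSH, 0.5 mM CHP, 0.5 mM NADPH, 100 nM GR, 0.01% BSA, pH 7.5 Tris buffer. NADPH fluorescence (340/450 nm) read at 0 and 15 min.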
On the % scale 0 is the no-effect control and ±100 the full control effect.

Chain of Glutathione peroxidase 1 (Homo sapiens) (P07203 whole entry, looked up): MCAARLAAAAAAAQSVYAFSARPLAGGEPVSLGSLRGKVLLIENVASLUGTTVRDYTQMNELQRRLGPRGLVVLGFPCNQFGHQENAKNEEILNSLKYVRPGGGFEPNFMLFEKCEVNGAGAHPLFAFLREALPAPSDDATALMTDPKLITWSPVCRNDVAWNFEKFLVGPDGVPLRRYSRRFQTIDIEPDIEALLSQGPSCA

Row | SMILES | activity, negative = inhibition | outcome | Potency
1 | COc1cccc(N2CCN(C(=O)Cn3ncc4c3-c3ccccc3OC4)CC2)c1 | -10.3% |  | 
2 | CCn1c(-c2nc3cc(C(=O)N4CCC[C@@H](N)C4)cc(OC)c3n2C)cc2ccccc21 |  | inactive | 
3 | Cc1nc2c(c(C)c1CCC(=O)N1CCN(c3ccccc3)CC1)c(=O)n(C)c(=O)n2C |  | inactive | 
4 | CNC(=O)c1ccccc1Oc1nc(Nc2cc(OC)c(OC)c(OC)c2)ncc1Br | 1.56% |  | 
5 | O=C(O)C1CCc2cc(C3CCCCC3)c(Cl)cc21 (centres undefined) |  | inactive | 
6 | COc1ccc(C[C@H](NC(=O)[C@H](C)NC(=O)CN2CCOCC2)C(=O)N[C@@H](Cc2ccccc2)C(=O)[C@@]2(C)CO2)cc1 |  | inactive | 
7 | CN1C(=O)[C@]23C[C@H]4C(C)(C)[C@]5(CNc6c5ccc5c6OC=CC(C)(C)O5)C[C@@]41CN2CC[C@@]3(C)O | -27.5% |  | 
8 | CCCCCCCCCC(=O)OCCN1CCN(CC/C=C2\c3ccccc3Sc3ccc(C(F)(F)F)cc32)CC1 | -26% |  | 
9 | O=[N+]([O-])c1ccc(Nc2nc(N3CCOCC3)nc(N3CCOCC3)n2)cc1 |  | inactive | 
10 | O=C1Cc2ccccc2N1 | -9.52% |  | 
11 | O=C(O)c1ccnc2cc(C(OCCCN3CCCCC3)c3ccccc3Cl)[nH]c12 (centres undefined) | -5.04% |  | 
12 | CCCCCCCCn1cc(CC(N)=O)c2cc(-c3cccc(C)c3)ccc21 | -4.03% |  | 
13 | Cc1ccc2nc(-c3ccc(Cl)c(NC(=O)c4ccc5c(c4)OCCO5)c3)oc2c1 | -1.1% |  | 
14 | CC(NC(=O)c1ccccc1N=Cc1c(O)ccc2ccccc12)c1ccccc1 (centres undefined) |  |  | inactive
15 | CC(=O)OC[C@H]1O[C@@H](n2cnc(N)nc2=O)[C@H](OC(C)=O)[C@@H]1OC(C)=O |  | inactive | 
16 | O=C(O)CCN(O)C(=O)CCCCCCCCC1CC1 | -5.84% |  | 
17 | C=C(NC(=O)C(=C)NC(=O)c1csc(C2=N[C@H]3c4csc(n4)[C@H]4NC(=O)c5csc(n5)[C@H]([C@@](C)(O)[C@@H](C)O)NC(=O)[C@H]5CSC(=N5)C(=CC)NC(=O)[C@H]([C@@H](C)O)NC(=O)c5csc(n5)[C@]3(CC2)NC(=O)[C@H](C)NC(=O)C(=C)NC(=O)[C@H](C)NC(=O)[C@H](C(C)CC)N[C@@H]2C=Cc3c([C@H](C)O)cc(nc3[C@H]2O)C(=O)O[C@@H]4C)n1)C(N)=O (some centres undefined) | -18.4% |  | 

Row | SMILES | activity, negative = inhibition | outcome | Potency
18 | C/C=C(/C)C(=O)O[C@@H]1c2cc(OC)c(OC)c(OC)c2-c2c(cc3c(c2OC)OCO3)C[C@H](C)[C@]1(C)O | -17.4% |  | 
19 | CC(c1ccc(-c2ccc(CC(=O)O)cn2)cc1)N1CCCCC1 (centres undefined) |  | inactive | 
20 | O=C(CCl)Nc1ccc(S(=O)(=O)c2ccc(NC(=O)CCl)cc2)cc1 | -2.14% |  | 
21 | CC(C)n1cnc2c(NCc3ccccc3)nc(NCCCO)nc21 |  | inactive | 
22 | CCOC(=O)[C@H](C)C[C@@H](Cc1ccc(-c2ccccc2)cc1)NC(=O)CCC(=O)O | -14.5% |  | 
23 | CN1CCc2cc(Nc3ncc(C4CC4)c(NCCCNC(=O)C4CCC4)n3)ccc2C1 |  | inactive | 
24 | O=[N+]([O-])c1cc(S(=O)(=O)Nc2ccc(O)c3ccccc23)ccc1Cl | -22.7% |  | 
25 | CC1CCc2c(cc(Br)c(F)c2Br)N1C=O (centres undefined) |  | inactive | 
26 | CCc1c(C(=O)Nc2cc(S(=O)(=O)N(CC)CC)ccc2O)[nH]c(C)c1C(C)=O | -26.4% |  | 
27 | CO[C@H]1/C=C\O[C@@]2(C)Oc3c(C)c(O)c4c(O)c(c5c(c4c3C2=O)=NC2(CCN(CC(C)C)CC2)N=5)NC(=O)/C(C)=C\C=C/[C@H](C)[C@H](O)[C@@H](C)[C@@H](O)[C@@H](C)[C@H](OC(C)=O)[C@@H]1C |  | inactive | 
28 | COc1ccc(C(=O)Nc2ccc3oc(-c4ccc(F)cc4Cl)nc3c2)cc1 | -0.482% |  | 
29 | C[C@@H]1[C@H](C)CC[C@]2(C(=O)O[C@@H]3O[C@@H](CO[C@@H]4O[C@@H](CO)[C@@H](O[C@@H]5O[C@@H](C)[C@@H](O)[C@@H](O)[C@H]5O)[C@@H](O)[C@H]4O)[C@@H](O)[C@@H](O)[C@H]3O)CC[C@]3(C)C(=CC[C@H]4[C@@]5(C)C[C@@H](O)[C@@H](O)[C@](C)(CO)[C@@H]5CC[C@@]43C)[C@H]12 | 0.101% [at 15.3 µM] |  | 
30 | Clc1cccc(N2CCN(c3nc4ccccc4c4nc(-c5cccnc5)nn34)CC2)c1 |  | inactive | 
31 | Cc1cc(C)n(CCc2nc3c4ccccc4nc(N4CCN(c5cccc(C)c5C)CC4)n3n2)n1 |  | inactive | 
32 | Cn1cc(C(=O)Cc2ccccc2)cc1/C=C/C(=O)NO | -14.2% |  | 
33 | CN1CCN(C(c2ccc(Cl)cc2Cl)c2sc3nc(-c4ccco4)nn3c2O)CC1 (centres undefined) | -18.3% |  | 
34 | CCc1ccccc1N1C(=O)N(Cc2cc(=O)n3ccccc3n2)c2ccccc2S1(=O)=O | -5.59% |  | 
